# PINK1 modulator: changes PINK1 expression. PINK1 immunofluorescence, high-content cytometry, 24 h. Potency, µM (titrated, usually from 76.6 µM), inactives show at the highest dose activation (PINK1 increase), usual class: activators. 410,000 compounds, 0.2% hits; active = well fitted activation curve with a large enough effect; inconclusive = small, poorly fitted or top-dose-only effect; cell line not stated here; note: potency is the fitted concentration of half-maximal effect; % of control where 0% means no effect; nearly all actives have a fitted effect of over 65% in size
#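 Stable cell line, 250 cells/well, 12 h attachment; compounds pinned at 5 concentrations, 24 h; CCCP control. Fixed with nuclear dye, primary antibodies 12 h at 10 degrees C, secondary plus cell stain; laser-scanning cytometer read.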
# Vif-APOBEC3G blk: Vif-A3G binding inhibition; HeLa A3G-eYFP + Vif (tagged APOBEC3G with the HIV-1 protein that degrades it), YFP fluorescence, overnight; Q9HC16; Potency, µM (top dose mostly 46.1 µM), for inactives: at the top dose activity, negative = active, most hits filed as inhibitors; 410,000 compounds, 0.076% hits; note: potency is the fitted concentration of half-maximal effect; % is set by controls: 0 for no effect and ±100 for the full control effect; nearly all actives have a fitted effect of over 60% in size
# Target sequence (Q9HC16 whole entry, looked up): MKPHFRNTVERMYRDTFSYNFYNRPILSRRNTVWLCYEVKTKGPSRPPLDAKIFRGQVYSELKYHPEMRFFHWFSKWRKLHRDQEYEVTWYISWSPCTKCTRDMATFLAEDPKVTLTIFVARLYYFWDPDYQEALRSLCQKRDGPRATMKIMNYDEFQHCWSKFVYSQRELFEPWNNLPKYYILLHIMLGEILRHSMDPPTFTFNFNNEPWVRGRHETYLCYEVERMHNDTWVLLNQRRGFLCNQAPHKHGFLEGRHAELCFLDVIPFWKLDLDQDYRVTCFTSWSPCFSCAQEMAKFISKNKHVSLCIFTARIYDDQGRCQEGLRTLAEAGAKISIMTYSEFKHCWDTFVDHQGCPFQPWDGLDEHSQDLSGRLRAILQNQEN
#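 Read-out is eYFP fluorescence (Ex 488/Em 500-530) from Vif-expressing HeLa A3G-eYFP cells; more signal means A3G escaped Vif-mediated degradation. Cells plated overnight, compound pinned in, incubated overnight at 37 deg C.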
# Vif-APOBEC3F blk: blocks the Vif interaction with APOBEC3F; HeLa A3F-eYFP + Vif (tagged APOBEC3F with the HIV-1 protein that degrades it), YFP fluorescence increase; Potency, µM (doses to about 46.1 µM), inactives show at the highest dose activity, negative = active; 390,000 compounds, 0.2% hits; AID 602313; note: potency is the fitted concentration of half-maximal effect; % of control where 0% means no effect; nearly all actives have a fitted effect of over 65% in size
#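 Fluorescence increase (Ex 488/Em 500-530) after overnight compound treatment at 37 deg C flags inhibition of Vif-driven A3F-eYFP loss in stable HeLa A3F-eYFP/Vif cells seeded overnight beforehand.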
# Glioma ERSR ind: inducers of ER stress response in human glioma cells. 420,000 compounds, 0.02% hits. Potency, µM, for inactives: at the highest dose activation, actives largely listed as activators. U87-MG GRP78 promoter luciferase reporter, 16 h. AID 602332; note: potency is the fitted concentration of half-maximal effect; series mostly up to about 76 µM; % of control where 0% means no effect; nearly all actives have a fitted effect of over 35% in size
#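 Stably transfected U87-MG glioma cells carrying a GRP78-based luciferase sensor; 16 h compound incubation. Luminescence end-point read 10 min after Bright-Glo addition at room temperature.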
# Akt phos inh: Akt phosphorylation inhibition. Neuro2A IGF-stimulated pAkt S473 HTRF, 20 min; active compounds read low. activity change, % for hits at 50 µM. 360,000 compounds, 0.32% hits. AID 651550; in the data active = activity change below about -80%; inconclusive = mostly about -51% to -80%; note: % is set by controls: 0 for no effect and ±100 for the full control effect
#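 Neuro2A cells in DMEM with 0.5% FBS, overnight at 37 deg C, given compound at single 50 µM final, then IGF (6 nM final) for 20 min at 37 deg C. Lysed; phospho-Akt Ser473 by HTRF after 24 h, 665/615 ratio.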
# LDHA block: blocks human lactate dehydrogenase A; P00338; purified LDHA, NADH/diaphorase-resazurin fluorescence; active compounds read low; activity change, % (values are at about 110 or 230 µM); 480,000 compounds, 0.15% hits; in the data active = activity change below about -30%; inconclusive = mostly about -25% to -30%;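 note: plate controls were DMSO wells for no effect and wells without enzyme for full effect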
#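 Enzyme activity of human lactate dehydrogenase 5 (2 nM; 0.06 mM NADH, 0.2 mM pyruvate, 5 min, RT) is measured via a resazurin/diaphorase fluorescence readout of residual NADH.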
# * marks the source's active call; other numbers are inactive results; i = inactive; ? = inconclusive; . = not tested or not shown; [ ] = dose if it differs, or a comment. Only some compounds are listed: those with a hit (about 0.74% of all), similar ones and a draw of the others. Unless noted, calls come from the whole dose curve; as a rule, active = well fitted curve in the direction sought with a large enough effect; inconclusive = small, poorly fitted or top-dose-only effect, or another doubt; inactive = no such curve, though single readings can be large; an effect the other way counts as inactive or inconclusive.
SMILES,PINK1 modulator,Vif-APOBEC3G blk,Vif-APOBEC3F blk,Glioma ERSR ind,Akt phos inh,LDHA block
Cc1ccccc1OCCN,.,.,.,.,.,9
CCn1c(C)[n+](CCOCC[n+]2c(C)n(CC)c3cc(Cl)c(Cl)cc32)c2cc(Cl)c(Cl)cc21,-4%[38.3 µM],-3%,-1%,-4%,i,-43*
CC(C)(C)c1ccc(C(=O)Nc2cccc([N+](=O)[O-])c2)cc1,45µM*,0%,-24%,2%,i,-4
CCN(CC)c1ccc2cc(-c3nc(-c4ccc(Cl)cc4Cl)cs3)c(=O)oc2c1,-1%,-21%,7.1µM*,-2%,.,-4
O=C(NC1(C(F)(F)F)C(=O)Nc2c1c(=O)[nH]c(=O)n2Cc1ccco1)c1ccccc1F (stereo not drawn),.,.,.,.,.,-9
CCOc1ccc2nc(S(N)(=O)=O)sc2c1,1%,0%,1%,6%,i,-80*
Cc1ccc(C)c(S(=O)(=O)/N=C2\C=C(NS(=O)(=O)c3ccccc3)C(=O)c3ccccc32)c1,4%,1%,0%,-1%,i,8
O=C(CSc1ccccc1)Nc1ccncc1,-2%,1%,4%,-4%,-139%*,2
CCOC(=O)COc1cc(Br)c(/C=N/Nc2ccccc2)cc1OC,2%,-14%,0%,35µM*,i,-7
COc1cc(/C=C(\CC(=O)O)c2nc3ccccc3s2)ccc1OCC(=O)Nc1ccccc1F,1%,0%,6%,0%,i,-35*
CC(C)c1ccc(NC(=O)COCC(=O)N(c2ccccc2)c2ccccc2)cc1,.,.,.,.,.,9
C=CCc1ccccc1OCc1nc2ccc(C)cc2[nH]1,40µM*,.,.,.,.,-1
Cc1ccc(C(=O)Nc2ncc([N+](=O)[O-])s2)cc1,35µM*,0%,-5%,-15%,i,-3
CCNc1ccc(Br)cc(C(=O)/C=C/c2ccccc2Cl)c1=O,-2%[38.3 µM],10µM*,?,4%,i,24
COc1cc(C(=O)CCN(C)C)cc(OC)c1OC,.,.,.,.,.,-1
CC(=O)N1CCC(C(=O)Nc2ccccc2)(N(Cc2ccccc2)C(=O)c2cccnc2)CC1,-1%,-2%,-6%,-2%,-113%*,-12
O=C(C1CC1)N1CCN(C(=O)C2CC(=O)N(c3cccc(C(F)(F)F)c3)C2)CC1 (stereo not drawn),.,.,.,.,.,-6
c1ccc(-c2cnc(SCCN3CCOCC3)n2CC2CCCO2)cc1 (stereo not drawn),-1%,1%,-3%,-6%,i,-32*
CCOc1ccc(NC(=O)Cn2c(=O)n(Cc3ccc(C(=O)NCc4ccc(C)cc4)cc3)c(=O)c3ccccc32)cc1,2%,-1%,10µM*,-2%,.,-3
O=C(O)C(c1c[nH]c2ccc(CO)cc12)N1CCCN(c2ccc(C(F)(F)F)cn2)CC1 (stereo not drawn),.,.,.,.,.,-5
CCOc1cc(C(=S)N2CCN(C)CC2)ccc1OCC(=O)N1CCOCC1,0%,-24%,7%,-2%,-112%*,-2
NC(=S)N/N=C1\CCCCC1c1nccc2ccccc12 (stereo not drawn),.,.,.,.,.,1
CC(=O)c1ccc(NS(=O)(=O)c2cc3[nH]c(=O)c(=O)[nH]c3cc2C)cc1,1%,-2%,-1%,-5%,.,0
CCOC(=O)/C=C(\C)Sc1cc(=O)oc2ccccc12,1%,-17%,-4%,-9%,i,-5
Cc1ccc(OCCn2c(CCCO)nc3ccccc32)cc1,-4%,-3%,-2%,-3%,-106%*,-2
SMILES,PINK1 modulator,Vif-APOBEC3G blk,Vif-APOBEC3F blk,Glioma ERSR ind,Akt phos inh,LDHA block
Cc1ccc(NC(=O)CN2C(=O)CCc3cc(S(=O)(=O)N4CCCC4)ccc32)cc1F,.,.,.,.,.,2
O=C(c1ccccc1)c1c[nH]c(C(=O)NCc2cccnc2)c1,4%,-1%,7%,-2%,-100%*,-6
Cc1ccc2nc(-c3cccc(SC4CCCCC4)c3)c(NCc3ccccc3)n2c1,25µM*,-1%,?,-7%,i,-1
COc1ccccc1N1CCN(C(=O)c2cc3n(n2)C(C(F)(F)F)CC(c2ccco2)N3)CC1 (stereo not drawn),2%,0%,-8%,0%,-107%*,-1
CCCNC(=O)NC(=O)COc1c(F)c(F)cc(F)c1F,-3%,-1%,-13%,-2%,-102%*,-8
COCCn1nnnc1C(c1ccccc1OC)N1CCN(c2ccccc2F)CC1 (stereo not drawn),-1%,-6%,-2%,-3%,i,-6
Cc1nn2c(NCc3ccccn3)cc(C(C)(C)C)nc2c1-c1ccccc1,18µM*,-4%,0%,1%,i,-2
Clc1ccc2nc(-c3cccc(SC4CCCCC4)c3)c(NCc3ccccc3)n2c1,13%,4%,-2%,-1%,i,1
COc1ccc(Oc2ccc3c(C(F)(F)F)cc(C(F)(F)F)nc3n2)cc1,84%[38.3 µM],0%,0%,-1%,i,-1
CCOc1cc(/C=C(\CC(=O)O)c2nc3ccccc3s2)ccc1OC,1%,-2%,-8%,-2%,i,-2
CCCCc1cc(=O)oc2cc(OCC(=O)NCc3ccc(S(N)(=O)=O)cc3)ccc12,.,.,.,.,.,-4
COc1cccc(/C=N/n2c(C3CCCCC3)n[nH]c2=S)c1,0%,7.1µM*,-9%,-4%,i,-13
OCCCc1nc2ccccc2n1CCOc1ccccc1,-1%[38.3 µM],-3%,0%,-3%,i,1
CCOC(=O)/C(C#N)=C\C=C1C=CN(C)C=C1,18%,?,22µM*,-3%,i,0
COc1ccc(NS(=O)(=O)c2cccc(C(=O)N3c4ccccc4CC3C)c2)cc1 (stereo not drawn),.,.,.,.,.,0
N#CC1=C(N)N2C(=C(C#N)C1c1cccc(Br)c1)Nc1ccccc12 (stereo not drawn),3.2µM*,-6%,?,1%,i,-1
O=c1oc(-c2ccc(F)cc2)nn1CC(O)COc1ccc2ccccc2c1 (stereo not drawn),.,.,.,.,.,-30*
CCOc1cc(/C=C2/SC(=S)N(CC3CCCO3)C2=O)ccc1O (stereo not drawn),-2%,-15%,22µM*,0%,i,-6
Cc1nc2ccc(NC(=O)c3cc(S(=O)(=O)N(C)c4ccccc4)ccc3Cl)cc2s1,25%,-10%,22µM*,0%,i,-4
Nc1ccccc1Sc1ccccc1[N+](=O)[O-],4%,-9%,-9%,-3%,i,1
COc1ccc(NS(=O)(=O)c2ccc(-n3nnc4ccccc43)c([N+](=O)[O-])c2)cc1,?,2%,-2%,-2%,i,3
Clc1ccccc1Cn1c(/C=C/c2ccco2)nc2ccccc21,9%,10µM*,?,-3%,i,-2
CCc1ccc(C2CC(c3ccccc3)=NN2c2nc(C)cs2)cc1 (stereo not drawn),.,.,.,.,.,8
N#C/C(=C\c1ccc(N2CCOCC2)c([N+](=O)[O-])c1)c1nc2ccccc2[nH]1,-2%,0%,9%,3%,i,-11
O=C(Cn1cc(C(=O)c2ccccc2)c2ccccc21)NCc1ccccc1,.,.,.,.,.,-35*

# Assay outcomes as filed in PubChem.
